From PubChem BioAssay
In the library only some 8% were active in any assay of this set; here they are far more common.
FMDV inh = antivirals against foot and mouth disease virus; FMDV antiviral cell-based qHTS; Potency, µM (highest dose often 57.9 µM), without a hit: top-dose activity change, negative = inhibition, hits mostly inhibitors; 410,000 tested, 1.2% active; AID 1159524; calls by dose curve; tested in HEK293T cells; also: read-out not given here; potency is read from the fitted curve at half-maximal effect; % is scaled to controls: 0 for no effect and ±100 for the full control effect; nearly all actives have a fitted effect of over 45% in size
Marburg entry inh = Marburg virus entry inhibition; Marburg virus pseudotyped entry inhibition, cell reporter; Potency, µM (top dose mostly 37.8 µM), without a hit: top-dose activity change, negative = inhibition, most hits filed as inhibitors; 300,000 tested, 1.8% active; AID 540276; calls by dose curve; tested in HEK293 cells; also: potency is read from the fitted curve at half-maximal effect; % is scaled to controls: 0 for no effect and ±100 for the full control effect
HCMV inh = inhibitors of human cytomegalovirus. HFF cells, HCMV-luciferase reporter, 72 h; stronger effect = lower value. activity change, negative = inhibition, % at 57.5 µM. 410,000 tested, 4.5% active. AID 1259415; in the data active = activity change below about -60%; inconclusive = no clear call, values can overlap the other calls; inactive = above about -39%; also: % is scaled to controls: 0 for no effect and ±100 for the full control effect
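Two-dose cell screen: HFF monolayers treated with compounds and infected with luciferase-expressing HCMV at 1 PFU/cell, 72 h at 37C, then lysed for luciferase measurement.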
LASV entry inh = Lassa virus entry inhibition. Potency, µM (series often up to 37.9 µM), without a hit: top-dose activity change, negative = inhibition, hits mostly inhibitors. Lassa virus pseudotype entry inhibition, cell reporter. 300,000 tested, 1.2% active. AID 540256; calls by dose curve; tested in HEK293 cells; also: potency is read from the fitted curve at half-maximal effect; % is scaled to controls: 0 for no effect and ±100 for the full control effect; nearly all actives have a fitted effect of over 50% in size
SARS PLP yeast = SARS-CoV PLP inhibition in yeast | S. cerevisiae expressing SARS-CoV PLpro, growth rescue | Potency, µM (highest dose often 32.9 µM), for inactives: at the highest dose activity, positive = growth rescue, hits mostly activators | 330,000 tested, 0.19% active | AID 485353; calls by dose curve; also: potency is read from the fitted curve at half-maximal effect; 0% is about no effect; nearly all actives have a fitted effect of over 55% in size
HCV inhibitor = blocks hepatitis C virus; Huh7.5.1 HCVcc-Cre infection, luciferase reporter, 44 h; Potency, µM (highest dose often 41.8 µM), without a hit: top-dose activity change, negative = inhibition, actives largely listed as inhibitors; 340,000 tested, 3.4% active; active = well fitted inhibition curve with a large enough effect; inconclusive = small, poorly fitted or top-dose-only effect, or another doubt; inactive = no such curve, though single readings can be large or run the other way; also: potency is read from the fitted curve at half-maximal effect; % is scaled to controls: 0 for no effect and ±100 for the full control effect
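HCVcc-Cre virus at an moi near 0.5 was added right after compound to cells cultured 4 h from seeding (1,000 cells/well). Luciferase activity was determined 44 h later, 15 min after substrate addition at RT.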
Active calls of the source: *; u = inconclusive; x = no result shown; [ ] = another dose, or the depositor's remark.

SMILES	FMDV inh	Marburg entry inh	HCMV inh	LASV entry inh	SARS PLP yeast	HCV inhibitor
COc1cccc(C(=O)Nc2c(C(=O)NC(C)(C)C)oc3ccccc23)c1	-29%	x	-15	-18%[46.1 µM]	x	x
COc1ccc(N(CC(=O)N/N=C/c2ccccc2F)S(=O)(=O)c2ccccc2)cc1	1%	u	-77*	u	2%	u
COc1ccc(NS(=O)(=O)c2cccc(C(=O)N3CCC3)c2)cc1	16%	-6%	-15	-13%	-1%	u
COc1ccc(S[C@]2(C(=O)N3CCCC3)CC(=O)N(c3ccc(OC)cc3)[C@@H]2c2ccc(OC)cc2)cc1	x	x	-1	x	x	x
CCC[C@H]1[C@@H](NS(=O)(=O)c2ccc(NC(C)=O)cc2)CC[C@@]23CCCN2C(=O)CCC[C@@H]13	x	x	-8	x	x	x
CCOC(=O)c1c(NC(=O)c2cccs2)sc(C(=O)N(C)C)c1C	25%	10%[46.1 µM]	-21	4%	8%	13µM*
COc1ccc(CN2CCN(CCSc3ccc(C)cc3)CC2)c(OC)c1OC	u	x	26	x	-6%	14µM*
COc1ccc2c(c1)CC(C(=O)NCCCN1CCN(c3ccc(F)cc3)CC1)CO2 (stereo not given)	-18%	x	-28	-8%[46.1 µM]	x	x
O=[N+]([O-])c1cc(S(=O)(=O)N2CCCCCC2)ccc1Cl	-27%	u	u	u	-2%	11µM*
CCN1CCN(c2ccc(NC(=O)c3ccc4c(c3)[nH]c(=O)n4Cc3ccc(F)cc3)cc2)CC1	-22%	u	u	u	26%	7.1µM*
OC(COC(c1ccccc1)c1ccccc1)CN1CCN(c2cccc(Cl)c2)CC1 (stereo not given)	-5%	u	11	-30%[46.1 µM]	-10%	u
COc1ccc2[nH]cc(C=O)c2c1	1%	u	-25	1%	4%	-8%
O=c1cc(CN2CCN(c3ccccc3)CC2)nc2scc(-c3ccccc3)n12	-25%	0%[46.1 µM]	25	u	-2%	-9%
COc1ccc(CCNC(=O)C(CC(C)C)N2Cc3ccccc3C2=O)c(OC)c1OC (stereo not given)	-3%	x	-25	-24%[46.1 µM]	x	x
COc1ccccc1N1CCN(S(=O)(=O)c2c(C)sc3ncn(CC(=O)N(C)c4ccc(Cl)cc4)c(=O)c23)CC1	-16%	u	-16	u	x	x
CC(C)OC(=O)c1cc2c(ccn2C)n1CC(=O)N(Cc1ccccc1)c1ccccc1	-21%	2.5µM*	u	3.2µM*	5%	u
CC1CCc2c(sc3ncnc(N4CCOCC4)c23)C1 (stereo not given)	-28%	-21%	-65*	10%	x	-26%
CCN(CC)c1ccc(NC(=O)CN2C(=O)c3cccnc3Oc3ccccc32)c(C)c1	20%	x	0	-2%[46.1 µM]	x	x
Cc1ccccc1OCC(=O)Nc1cc(-c2cccc(Br)c2)nn1-c1ccccc1	-5%	x	24	-8%[46.1 µM]	x	x
CCCCCCc1c(C)c2c(cc(C)c3c(C)coc32)oc1=O	-14%	-2%[46.1 µM]	2	u	x	x
CCCC(C)C(=O)Nc1cc([N+](=O)[O-])ccc1Cl (stereo not given)	0%	5%[46.1 µM]	u	4%[46.1 µM]	3%	-20%
O=C(Nc1ccc(C(=O)O)cc1)Nc1ccc([N+](=O)[O-])cc1	-6%	-2%	14	3%	3%	-7%
COc1ccc(S(=O)(=O)c2cnc3ccc(OC)cc3c2N2CCC3(CC2)OCCO3)cc1	u	u	-74*	u	-20%	u
COc1ccc(C2(CNC(=O)c3ccc(Br)o3)CCOCC2)cc1	-14%	0%	26	3%	-5%	-2%
CC(Oc1cccc(Cl)c1)C(=O)Nc1cc(S(=O)(=O)N2CCOCC2)ccc1N1CCCCC1 (stereo not given)	u	u	-36	u	5%	22µM*
SMILES	FMDV inh	Marburg entry inh	HCMV inh	LASV entry inh	SARS PLP yeast	HCV inhibitor
Cc1ccsc1-c1nc(CN(C)C(C2CC2)C2CC2)c(C)o1	-15%	8.9µM*	3	-8%[46.1 µM]	1%	-15%
CCOC(=O)C1=NN(c2ccccc2)C(=O)/C1=C\c1ccc(N(C)C)cc1	18µM*	-3%	-11	-1%	-5%	11%
N#Cc1ccc(-c2ccc(OCC(=O)NCC(=O)Nc3ccc(F)c(F)c3F)cc2)cc1	0%	u	-60*	2%	9%	4%
CC1CN(S(=O)(=O)c2csc(C(=O)Nc3ccccc3)c2)CC(C)O1 (stereo not given)	-28%	u	-60*	u	0%	x
CCCCCc1cc(O)c2c3c(c(=O)oc2c1)CN(C)CC3	10%	x	-34	x	-3%	10µM*
Brc1ccc2[nH]cc(/C=N/N3CCCCC3)c2c1	-5%	5%	-84*	11%	-12%	u
CCC1(O)C(=O)OCc2c1cc1n(c2=O)Cc2cc3cc(O)ccc3nc2-1 (stereo not given)	0%	x	-107*	x	x	-15%
COc1ccc(CNC(=O)N2CC3ON=C(c4ccccc4C)C3C2)cc1 (stereo not given)	x	x	-31	x	x	x
Cc1ccc(-n2cc(C(=O)c3ccccc3O)cn2)cc1	-56%	u	-15	3.5µM*	3%	2%
Cc1ccc(NC(=O)CN(C)C(=O)C(c2ccccc2)c2ccccc2)cc1	-5%	u	4	1%	0%	u
O=C(O)c1ccc(N/N=C/c2ccc(F)c(F)c2)cc1	14µM*	7.1µM*	23	6.3µM*	-54%	30%
CCOc1ccc(-n2c(SCC(=O)Nc3cc(C)ccc3C)nc3c([nH]c4ccccc43)c2=O)cc1	0%	x	9	26%[46.1 µM]	x	x
O=C(CN(c1cccc(Br)c1)S(=O)(=O)c1ccccc1)N/N=C/c1cc([N+](=O)[O-])ccc1O	u	u	-94*	u	x	u
CCC(C)Nc1nc(N)c([N+](=O)[O-])c(N2CCCCCC2)n1 (stereo not given)	u	u	-36	u	-1%	u
C/C(CC(C)(C)C1CCCCC1)=N\NC(N)=S	x	u	-88*	16µM*	-37%	2.8µM*
Cc1nc(-c2cccc(NC(=O)c3ccc(Br)o3)c2)cs1	26%	x	-33	x	-9%	u
O=C(c1ccc2c(c1)N(Cc1ccccc1)C(=O)c1ccccc1S2=O)N1CCC(Cc2ccccc2)CC1 (stereo not given)	u	u	-76*	u	x	x
CCC(=O)c1cc2c(cc1NC(=O)c1ccccc1F)OCCO2	-12%	7%[46.1 µM]	-14	-21%[46.1 µM]	x	x
O=C(CCC1N=C2c3ccccc3N=C(SCc3ccccc3F)N2C1=O)NCc1ccccc1 (stereo not given)	-12%	x	26	-9%[46.1 µM]	x	x
COc1cccc(CNC(=O)Cn2cc3c(n2)-c2c(oc(C(=O)N4CCOCC4)c2C)CC3)c1	u	x	u	-2%[46.1 µM]	x	x
Nc1nonc1C(=O)N1CCCC1	3%	-16%[46.1 µM]	46	9%[46.1 µM]	0%	14%
